Results: PubChem BioAssay (NCATS)
Results filed as inconclusive are left out. A number with no mark means an inactive call. Calls of active or inactive are those of the source. The call rests on the fitted dose curve; in most records, active means well fitted inhibition curve with a large enough effect; inconclusive means small, poorly fitted or top-dose-only effect; inactive means flat fitted curve, though single readings scatter.

Experiments:
CRL-7250 = normal cell line; test: Cytotoxic Profiling of Annotated Libraries Using Quantitative High-Throughput Screening (AID 1296008); details: Five cell lines viability, CellTiter-Glo ATP luminescence, 48-72 h; max response: stronger effect = lower value; further: nearly all actives have a fitted effect of over 60% in size
How it was run: (§1)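 Cells exposed to compounds for 48 or 72 hr at 37 degrees Celsius. Viability read as ATP-coupled luminescence with CellTiter-Glo after 10 min at room temperature.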

HEK293 = test: as above; details: Five cell lines viability, CellTiter-Glo ATP luminescence, 48-72 h; max response: stronger effect = lower value
How it was run: as §1
On the % scale 0 is the no-effect control and ±100 the full control effect; potency means the concentration at half of the fitted maximal effect.

For `CC1(C)CC2=C3C=CC4C5(C)CCC(O)C(C)(C)C5CCC4(C)C3(C)CCC2(C)C(O)C1` (stereo not drawn), which max response (CRL-7250) is on record?
The max response was -3.63%.

And the max response (HEK293)?
The max response was -1.33%.

With `CC1=CC(=O)CC(C)(CO)C1(O)/C=C/C(C)O[C@@H]1O[C@H](CO)[C@@H](O)[C@H](O)[C@H]1O` (stereo partly drawn) as the compound, how does the max response (CRL-7250) read?
Its max response is -0.153%.

And the max response (HEK293)?
The max response was -1.52%.

For `CC(Nc1ncnc2nc[nH]c12)c1cc2cccc(Cl)c2c(=O)n1-c1ccccc1` (stereo not drawn), which max response (CRL-7250) is on record?
The max response was -7.8%.

What about the Potency (HEK293) of the same compound?
The Potency was 18400 nM (active).

What does the source list for `O=C(O)CC1CCC(c2ccc(-c3ccc4nc(C(=O)NCc5ccc(OC(F)(F)F)cc5)cn4c3)cc2)CC1` (stereo not drawn)?
max response (CRL-7250): 4.28%; max response (HEK293): -9.35%

What does the source list for `O=[N+]([O-])c1cn2c(n1)OCC(OCc1ccc(OC(F)(F)F)cc1)C2` (stereo not drawn)?
max response (CRL-7250): -10.3%; max response (HEK293): -14.5%

What does the source list for `CC[C@]1(O)CC2CN(CCc3c([nH]c4ccccc34)[C@@](C(=O)OC)(c3cc4c(cc3OC)N(C=O)[C@H]3[C@@](O)(C(=O)OC)[C@H](OC(C)=O)[C@]5(CC)C=CCN6CC[C@]43[C@@H]65)C2)C1` (stereo partly drawn)?
Potency (CRL-7250): 64 nM (active); Potency (HEK293): 32.1 nM (active)

For `CC[C@@H](O)C[C@@H]1C(C)=C[C@@H]2CCCC[C@@H]2[C@@]1(C)C(=O)O`, which max response (CRL-7250) is on record?
The max response was -0.45%.

And the max response (HEK293)?
Its max response is -6.46%.

How did the max response (CRL-7250) turn out when `OC/C=C/c1ccc(O[C@@H]2O[C@H](CO)[C@@H](O)[C@H](O)[C@H]2O)cc1` was run?
The max response was -14.7%.

And the max response (HEK293)?
Its max response is -1.19%.

`COc1cccc(-c2cc(NCc3ccc4c(c3)OCO4)nc(N)n2)c1` was tested. Which Potency (CRL-7250) did it give?
The Potency was 920 nM (active).

What about the Potency (HEK293) of the same compound?
Its Potency is 184 nM (active).

Which max response (CRL-7250) does the source give for `CC(NC(=O)CCc1nc2ccccc2c(=O)[nH]1)c1ccccc1` (stereo not drawn) here?
Its max response is -18.4%.

And the max response (HEK293)?
Its max response is -0.47%.

How did the max response (CRL-7250) turn out when `CCOC(=O)C(CCc1ccccc1)NC(C)C(=O)N1C(=O)N(C)CC1C(=O)O` (stereo not drawn) was run?
Its max response is 3.58%.

What about the max response (HEK293) of the same compound?
The max response was -4.81%.

What does the source list for `C=C(C)C1CCC2(C(=O)O)CCC3(C(=O)O)C(CCC4C5(C)CCC(O)C(C)(C(=O)O)C5CCC43C)C12` (stereo not drawn)?
outcome (CRL-7250): inactive; max response (HEK293): 3.45%

Which results are given for `CC12CCC(=O)C=C1C(O)CC1C2C(O)CC2(C)C1CC[C@]2(O)C(=O)CO` (stereo partly drawn)?
outcome (CRL-7250): inactive; max response (HEK293): -5.89%

Which results are given for `COc1cc2ncnc(N3CCC(Oc4cnc5ccccc5n4)C3)c2cc1OC` (stereo not drawn)?
Potency (CRL-7250): 6510 nM (active); Potency (HEK293): 366 nM (active)

Which max response (CRL-7250) does the source give for `C/C(=C/CO)CC[C@@H]1[C@@](C)(O)CCC2C(C)(C)CCC[C@]21C` (stereo partly drawn) here?
The max response was 1.57%.

And the max response (HEK293)?
The max response was 4.02%.

Which max response (CRL-7250) does the source give for `CC1=CC(=O)CC(C)(C)C1/C=C/C(C)O[C@@H]1O[C@H](CO)[C@@H](O)[C@H](O)[C@H]1O[C@@H]1OC[C@](O)(CO)[C@H]1O` (stereo partly drawn) here?
Its max response is -0.149%.

And the max response (HEK293)?
Its max response is 1.02%.

`CCOC(=O)Nc1cc(-c2ccc(C)c(NS(C)(=O)=O)c2)nn2c(C)nnc12` was tested. Which Potency (CRL-7250) did it give?
The Potency was 7310 nM (active).

What about the Potency (HEK293) of the same compound?
The Potency was 4110 nM (active).

Which max response (CRL-7250) does the source give for `CC(=O)O[C@@H](CO[C@@H]1O[C@H](CO)[C@H](O)[C@H](O)[C@H]1O)[C@]1(C)C=C2CC[C@@H]3C(C)(C)[C@@H](O)CC[C@@]3(C)[C@@H]2CC1` here?
Its max response is -3.06%.

What about the max response (HEK293) of the same compound?
Its max response is -1.31%.

Which results are given for `CC1CCC2(OC1)OC1CC3C4CCC5C[C@@H](O[C@@H]6O[C@H](CO[C@@H]7OC[C@@H](O)[C@H](O)[C@H]7O)[C@H](O)[C@H](O)[C@H]6O)CC[C@]5(C)C4CC[C@]3(C)C1C2C` (stereo partly drawn)?
max response (CRL-7250): -3.87%; outcome (HEK293): inactive

What does the source list for `C[C@@H]1O[C@@H](O[C@H]2[C@H](O)[C@@H](C(=O)O)O[C@@H](O[C@H]3CC[C@@]4(C)C(CC[C@]5(C)C4CC=C4C6CC(C)(C)CC[C@]6(C(=O)O)CC[C@]45C)C3(C)C)[C@@H]2O[C@@H]2OC[C@@H](O)[C@H](O)[C@H]2O)[C@H](O)[C@H](O)[C@H]1O` (stereo partly drawn)?
max response (CRL-7250): 3.95%; max response (HEK293): -0.663%

How did the max response (CRL-7250) turn out when `CCCCCCOc1cc2c(cc1N(C)c1ncc(C(=O)O)cn1)C(C)(C)CCC2(C)C` was run?
The max response was 4.99%.

What about the max response (HEK293) of the same compound?
The max response was 3.1%.

For `C[C@H](NC(c1cccc(C[P+](=O)O)c1)[C@H](C)O)c1ccc(Cl)c(Cl)c1` (stereo partly drawn), which outcome (CRL-7250) is on record?
Its outcome is “inactive”.

And the max response (HEK293)?
The max response was -17.8%.

What does the source list for `C/C=C/C=C/[C@@H]1O[C@](O)([C@H](CC)C(=O)NC/C=C/C=C(\C)[C@@H](OC)[C@@H](C)C2OC(/C=C/C=C/C=C(\C)C(=O)c3c(O)cc[nH]c3=O)[C@H](O)[C@@H]2O)[C@H](O)[C@H](O)C1(C)C` (stereo partly drawn)?
max response (CRL-7250): 2.59%; max response (HEK293): 1.43%

`O=C(O[C@H]1[C@@H]2C=CO[C@@H](O[C@@H]3O[C@H](CO)[C@@H](O)[C@H](O)[C@H]3O)[C@@H]2[C@@]2(CO)O[C@@H]12)c1ccccc1` was tested. Which max response (CRL-7250) did it give?
The max response was -3.06%.

What about the max response (HEK293) of the same compound?
The max response was -2.12%.

Which max response (CRL-7250) does the source give for `OC[C@@]1(O)CO[C@@H](OC[C@H]2O[C@@H](Oc3c[nH]c4ccccc34)[C@H](O)[C@@H](O)[C@@H]2O)[C@@H]1O` here?
The max response was -23.1%.

And the max response (HEK293)?
The max response was -21.5%.

Which outcome (CRL-7250) does the source give for `CC(C)C[C@H](CC(=O)NO)C(=O)N[C@H](C(=O)N[C@@H](C)C(=O)NCCN)C(C)(C)C` here?
The outcome was “inactive”.

What about the max response (HEK293) of the same compound?
Its max response is -1.44%.

For `CC1CC2OC3(OC2C(C)(C)O)C1C1(C)CCC24CC25CCC(O[C@@H]2OC[C@@H](O)[C@H](O)[C@H]2O)C(C)(C)C5CC=C4C1(C)C3O` (stereo partly drawn), which max response (CRL-7250) is on record?
Its max response is -7.03%.

What about the outcome (HEK293) of the same compound?
Its outcome is “inactive”.

What does the source list for `O=C1NC2CCc3nc4ccccc4c(=O)n3C2=Nc2ccccc21` (stereo not drawn)?
max response (CRL-7250): 2.4%; max response (HEK293): -3.35%

`CC(C)[C@H]1CC[C@@]2(O)COC(=O)[C@H]2[C@@H]1/C=C(\CO)C(=O)O` was tested. Which max response (CRL-7250) did it give?
Its max response is -25.6%.

What about the max response (HEK293) of the same compound?
Its max response is 2.97%.

How did the max response (CRL-7250) turn out when `O=C1C=CC(O)(/C=C/C(=O)OC[C@H]2O[C@@H](Oc3ccc(O)cc3)[C@H](O)[C@@H](O)[C@@H]2O)C=C1` was run?
Its max response is 0.651%.

And the max response (HEK293)?
Its max response is -4.12%.

Which max response (CRL-7250) does the source give for `C[C@@H]1O[C@@H](O[C@H]2[C@H](O[C@H]3[C@H](O[C@H]4CC[C@@]5(C)C(CC[C@]6(C)C5CC=C5[C@@H]7CC(C)(C)C[C@@H](O)[C@]7(C)CC[C@]56C)[C@@]4(C)CO)O[C@H](C(=O)O)[C@@H](O)[C@@H]3O)OC[C@H](O)[C@@H]2O)[C@H](O)[C@H](O)[C@H]1O` (stereo partly drawn) here?
Its max response is -3.42%.

And the max response (HEK293)?
Its max response is -4.78%.

For `CCOC(=O)c1sc(NC(=O)[C@H](C(C)C)n2c(=O)[nH]c3ccccc3c2=O)nc1C`, which outcome (CRL-7250) is on record?
Its outcome is “inactive”.

And the max response (HEK293)?
The max response was -9.44%.

For `C[C@@]12CC[C@@H]3[C@@](CC[C@H]4[C@@]3(C)CCC[C@@]4(C)C(=O)O)(CC1=O)C2`, which max response (CRL-7250) is on record?
The max response was -4.96%.

What about the max response (HEK293) of the same compound?
Its max response is -6.36%.

Which results are given for `C=C1CCC2C(C)(COC(C)=O)CCCC2(C)C1CCC(C)CC(=O)O` (stereo not drawn)?
max response (CRL-7250): -3%; outcome (HEK293): inactive

How did the max response (CRL-7250) turn out when `CC1=C(COC2OC(CO)C(O)C(O)C2O)C(C(CO)C(=O)O)CC1` (stereo not drawn) was run?
Its max response is 2.58%.

What about the max response (HEK293) of the same compound?
The max response was -0.67%.

For `COc1ccc([C@H]2CNC(=O)C2)cc1OC1CCCC1`, which max response (CRL-7250) is on record?
The max response was -5.24%.

What about the max response (HEK293) of the same compound?
Its max response is -1.53%.

What does the source list for `COc1ccc(/C=C\C(=O)O)c(O[C@@H]2O[C@H](CO)[C@@H](O)[C@H](O)[C@H]2O)c1`?
outcome (CRL-7250): inactive; max response (HEK293): -0.642%

Which max response (CRL-7250) does the source give for `O=C(/C=C/c1ccc(O)cc1)OC1[C@H](O)CC(O)(C(=O)O)C[C@H]1O` (stereo partly drawn) here?
The max response was -9.1%.

What about the max response (HEK293) of the same compound?
Its max response is -1.83%.

What does the source list for `COC1CC(O[C@H]2CC[C@@]3(C)C(CCC4C3[C@H](OC(C)=O)[C@@H](OC(=O)/C=C/c3ccccc3)[C@]3(C)C(C(C)=O)CC[C@]43O)C2)OC(C)C1OC1CC(OC)C(OC2CC(OC)C(OC3OC(C)C(OC4OC(CO)C(O)C(O)C4O)C(OC)C3O)C(C)O2)C(C)O1` (stereo partly drawn)?
max response (CRL-7250): -13.2%; max response (HEK293): -13.6%
